Results as given in ChEMBL document CHEMBL3988442, “University of Dundee, Small-Polar-MMV Screening Library” (2021).
Screen size: about 53,000 compounds; about 900 (1.7%) showed an effect of 50% or more. The full list was thinned out, with strong results kept by preference.

Tested on: Mycobacterium tuberculosis
Test: Cornell - Phenotypic assay to identify agents that inhibit growth of Mycobacterium tuberculosis
Format: functional
Design: scale not given: direction of the effect not stated beside the values
Conditions: 10 mM as filed; unlikely as a test dose

Row | SMILES | Percent Effect [%]
1 | COc1cc(-c2cc(NC3CCCC3)nc3[nH]ccc23)nc(N)n1 | 98.19
2 | Cc1c(C(=O)N2CCN(c3ncccn3)CC2)n(C)c2ccc(Cl)cc12 | 45.95
3 | CSCCC1c2nc[nH]c2CCN1Cc1ccccc1C#N (stereo not drawn) | 19.15
4 | Cc1nc2sccn2c1CN(CCCN(C)C)Cc1ccco1.O=C(O)CC(O)(CC(=O)O)C(=O)O | 33.13
5 | Cc1ccccc1N1CCN(c2cc(N(C)C)ncn2)C(C)C1 (stereo not drawn) | 75.02
6 | Cc1csc(CN(C)c2cc(C)nc3c(C)c(C)nn23)n1 | 39.72
7 | Nc1nc2c(s1)C(c1c(F)cccc1Cl)CC(=O)N2 (stereo not drawn) | 103.5
8 | Cc1ncsc1C(=O)N1CCCC(n2cncn2)C1 (stereo not drawn) | -11.33
9 | COc1cc(NCc2ncc[nH]2)ccc1Br | -5.052
10 | Cc1ncc(C(=O)NCCNC(=O)c2ccccc2)s1 | -13.65
11 | COc1cccc(N2CCN(Cc3ccc4occc4c3)CC2=O)c1 | 21.65
12 | Cc1nc(N2CCOCC2)nc2c1CCN(C(=O)C1CCCCC1)CC2 | 34.6
13 | Cc1[nH]/c(=N/C(=O)Cn2nc(N3CCOCC3)ccc2=O)sc1C | -3.782
14 | Cc1c(CN(C)c2cc(C3CCCNC3)ncn2)[nH]c2ccccc12 (stereo not drawn) | 61.5
15 | Cc1noc(CN(CCO)Cc2cc(Br)ccc2F)n1 | 29.28
16 | CC(C)S(=O)(=O)CC(=O)NCC(Cc1ccc(F)cc1)C(N)=O (stereo not drawn) | 7.629
17 | COc1cn(-c2ccccc2)nc1C(=O)NCCN1CCCC(C)C1 (stereo not drawn) | -24.88
18 | COc1ccc(CN2CC[C@@H]3[C@H]2CCC(=O)N3c2cnn(C)c2)cc1.O=C(O)C(F)(F)F | -0.7852
19 | CSCC[C@@H]1CN2CCC[C@H]2CN1Cc1cn(C)nc1C | -32.61
20 | CCC(O)CN1CCN(C(=O)c2ccc(Cn3cccc3)cc2)CC1 (stereo not drawn) | -35.22
21 | Cc1cnc(N2C(=O)CSC2c2ccccc2)s1 (stereo not drawn) | 7.465
22 | N#Cc1cc2c(nc1O)CCCCC2 | -24.16
23 | O=C(Nc1cccc(N2CCCC2)c1)C1CCCN1c1nccs1 (stereo not drawn) | 57.22
24 | Cc1nc(Nc2nncs2)cc(C2CCCN2C)n1 (stereo not drawn) | -51.01
25 | CC(=O)N1CCCN(C(=O)NCCNc2cnccn2)CC1 | 8.364
26 | CC(Cn1cccn1)NCc1csc(-c2cccs2)n1 (stereo not drawn) | 61.96
27 | Cn1c2ccccc2c2ncn(CCCN3CCOCC3)c(=O)c21 | -22.77

Row | SMILES | Percent Effect [%]
28 | Cc1nn(C)cc1C(=O)NCc1csc(C2CC2)n1 | 0.3942
29 | Cc1cc(NS(=O)(=O)c2cccs2)ccc1-n1cccc1C(=O)O | 31.6
30 | Cc1ccc(-c2cc(N)c(=O)n(CC(=O)NC3CCCCC3)n2)s1 | 21.23
31 | CCOc1ccc(C(F)(F)F)cc1NC(=O)N1CCNC(=O)C1 | 13.57
32 | O=C1NCC2(CCCN(c3ncnc4c3CCC4)CC2)O1 (stereo not drawn) | 11.26
33 | COc1ccc2c3c1CN(C(C)=O)CC3=CC(C)(C)CO2 | 9.21
34 | CSCC[C@@H](CO)Nc1nc(-c2ccccn2)nc2c1c(C)nn2C | 2.174
35 | Cc1nnc(C(C)N2CCc3[nH]c4ccccc4c3C2)o1 (stereo not drawn) | 28.26
36 | Cc1nc(CNc2nc3c(s2)c(C)nn3C)cs1 | 88.41
37 | O=C(O)c1sccc1Oc1ccc(NC(=O)C2CC2)cc1 | 55.89
38 | COCCNC(=O)CN1CCCC1c1c(C)nn(C)c1Cl (stereo not drawn) | -22.86
39 | COCCC(=O)Nc1nccn1Cc1ccc(Br)cc1 | 27.83
40 | O=C(NC1CCN(Cc2cccc3c2OCCO3)CC1)c1cccs1 | -12.52
41 | CCCn1nnnc1CN(c1ccc(C)cc1)C(C)C | 13.52
42 | COc1cccc(OC2CN(C(=O)c3ccoc3C)C2)c1 | -6.916
43 | O=C(COc1ccc2c(c1)CCC2)N1CCCC(n2cccn2)C1 (stereo not drawn) | -23.81
44 | CS(=O)(=O)N1CCN(C(=O)c2cncs2)CC(C(N)=O)C1 (stereo not drawn) | 53.86
45 | Cc1ncccc1C(=O)Nc1cccc(C[S+](C)[O-])c1C (stereo not drawn) | 11.87
46 | C1CN(Cc2noc(C3CC3)n2)CCN(Cc2nnc(C3CC3)o2)C1 | -22.59
47 | CN(C)[C@H]1CCCCN(C(=O)c2cccc(N3CCS(=O)(=O)CC3)c2)C1 | -27.17
48 | CC(C)Nc1cc(-c2c[nH]nc2C2CCN(C(=O)C3CCC3)C2)ccn1 (stereo not drawn) | 58.28
49 | Cc1cc(N2CCOCC2)ccc1NC(C)c1nc(C(C)(C)C)no1 (stereo not drawn) | 76.4
50 | COc1ccc(C2(NCc3c(C)nc4c(C)cccn34)CCCC2)cc1.O=C(O)CC(O)(CC(=O)O)C(=O)O | 60.04
51 | COCCS(=O)(=O)c1ncc(CN(C)C)n1Cc1ccccc1 | 5.309
52 | O=C(c1cc(-n2cnnn2)ccc1Cl)N1CCCCCC1 | 22.48
53 | N#Cc1cccnc1N1CCC(OCCc2ccccc2)CC1 | 33.41
